Vaccinia mCherry: qHTS for Stage-Specific Inhibitors of Vaccinia Orthopoxvirus: mCherry Reporter Primary qHTS. Potency, µM (top dose mostly 36.5 µM), most hits filed as inhibitors. 0.63% of 310,000 active. Vaccinia virus mCherry reporter infection, fluorescence; calls by dose curve; tested in A549 cells; also: nearly all actives have a fitted effect of over 35% in size
LASV entry inh: qHTS for Inhibitors of binding or entry into cells for Lassa Virus. Lassa virus pseudotype entry inhibition, cell reporter. Potency, µM (series often up to 37.9 µM), hits mostly inhibitors. 1.2% of 300,000 active; calls by dose curve; tested in HEK293 cells; also: nearly all actives have a fitted effect of over 50% in size
Marburg entry inh: qHTS for inhibitors of binding or entry into cells for Marburg Virus | Marburg virus pseudotyped entry inhibition, cell reporter | Potency, µM (highest dose often 37.8 µM), hits mostly inhibitors | 1.8% of 300,000 active; calls by dose curve; tested in HEK293 cells
Sm TGR inh: qHTS Assay for the Inhibitors of Schistosoma Mansoni Peroxiredoxins; Schistosoma mansoni thioredoxin glutathione reductase (TGR), Q962Y6; purified TGR, DTNB reduction, TNB absorbance 405 nm; Potency, µM (titrated, usually from 114 µM), hits mostly inhibitors; 3% of 360,000 active; AID 485364, 2010; active = well fitted inhibition curve with a large enough effect; inconclusive = small, poorly fitted or top-dose-only effect; inactive = no such curve, though single readings can be large or run the other way; also: nearly all actives have a fitted effect of over 60% in size
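TGR 20 nM + NADPH 100 uM (dispensed conc.), cpd preinc 15 min RT; start with NADPH (500 uM addition) then DTNB (15 mM addition). Kinetic TNB absorbance, 405 nm filter. Four-parameter Hill fit across titration.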
FMDV inh: High Throughput Screening for Foot and Mouth Disease Virus Antivirals; FMDV antiviral cell-based qHTS; Potency, µM (doses to about 57.9 µM), usual class: inhibitors; 1.2% of 410,000 active; AID 1159524, 2015; calls by dose curve; tested in HEK293T cells; also: read-out not given here; nearly all actives have a fitted effect of over 45% in size
VACV Venus inh: qHTS for Stage-Specific Inhibitors of Vaccinia Orthopoxvirus: Venus Reporter Primary qHTS; Vaccinia virus Venus reporter expression, fluorescence; AID 720580, 2013; Potency, µM (series often up to 36.5 µM), most hits filed as inhibitors; 0.46% of 330,000 active; calls by dose curve; tested in A549 cells; also: nearly all actives have a fitted effect of over 30% in size
Of the large screens only hits and unclear results are named; the others gave an inactive call. Sampled rows, rich in hits. Any-hit rate of the full collection: about 5.4%.

COc1ccc(OC)c(S(=O)(=O)NCC(c2ccco2)S(=O)(=O)c2ccccc2)c1 (configuration not stated)	Sm TGR inh 0.316µM
COc1cc([C@@H]2c3cc4c(cc3[C@H](O)[C@H]3COC(=O)[C@H]23)OCO4)cc(OC)c1OC	Vaccinia mCherry inconclusive, LASV entry inh inconclusive, Marburg entry inh inconclusive, VACV Venus inh inconclusive
Cc1ccc(S(=O)(=O)c2nc(C)c3c(n2)CCC3)cc1	none (no result: Vaccinia mCherry)
COc1ccc(-n2c(O)c(C=NCc3ccc4c(c3)OCO4)c(=O)[nH]c2=O)cc1	Marburg entry inh inconclusive, Sm TGR inh 14.1µM
CCCCNC(=O)c1ccc(CS(=O)(=O)c2ccc(OC)cc2)o1	none (no result: LASV entry inh, Marburg entry inh)
CCOC(=O)C1CCCN(Cc2nc3ccc([N+](=O)[O-])cc3c(=O)n2-c2ccc(OC)cc2OC)C1 (configuration not stated)	Sm TGR inh inconclusive (no result: Vaccinia mCherry, LASV entry inh, Marburg entry inh, VACV Venus inh)
O=C(CSc1ncnc2c1nnn2-c1ccc(F)cc1)NCC1CCCO1 (configuration not stated)	FMDV inh 16µM (no result: Vaccinia mCherry)
Cn1c2ccccc2c(=O)c2c(=O)n(C3CCCCCC3)c(C3CCCCC3)nc21	FMDV inh 25µM
CC(C)[C@H](NC(=O)OC(C)(C)C)c1nnc(S(=O)(=O)Cc2c(F)cccc2Cl)o1	Sm TGR inh 1µM, FMDV inh 35µM
Cc1ccc2oc(-c3cccc(NC(=O)C4CCCO4)c3)nc2c1 (configuration not stated)	none (no result: FMDV inh)
COc1ccc(NC(=O)[C@@H](NC(=O)c2ccccc2)C(C)C)cc1S(=O)(=O)N1CCCCC1	Marburg entry inh 0.11µM
Cc1ccc(/C=C2/NC(=O)N(c3ccccc3)C2=O)o1	Sm TGR inh 32µM (no result: Vaccinia mCherry, VACV Venus inh)
CCN1C(=S)NC(c2cccs2)C(C(=O)OC)=C1C (configuration not stated)	LASV entry inh inconclusive (no result: Vaccinia mCherry, Sm TGR inh, FMDV inh, VACV Venus inh)
COc1cc(CNC(C)c2ccccc2)cc(Br)c1OCc1ccccc1 (configuration not stated)	LASV entry inh inconclusive, Marburg entry inh 7.94µM, VACV Venus inh inconclusive
CCN(c1cccc(C)c1)S(=O)(=O)c1cc(Br)cc2c1N(C(C)=O)C(C)C2 (configuration not stated)	Marburg entry inh inconclusive
CCc1cccc(NC(=O)C2CCN(S(=O)(=O)c3ccc4c(c3)CC(C)N4C(C)=O)CC2)c1 (configuration not stated)	FMDV inh 14µM, VACV Venus inh inconclusive (no result: LASV entry inh, Marburg entry inh)
O=S(=O)(NCC(c1ccco1)S(=O)(=O)c1ccccc1)c1ccccc1 (configuration not stated)	LASV entry inh inconclusive, Sm TGR inh inconclusive (no result: Marburg entry inh)
CC(/C=N/NC(=O)c1cnccn1)=C\c1ccco1	Sm TGR inh 28.2µM
CN(C)c1ccc(C(CNS(=O)(=O)c2ccc(Br)cc2)N2CCOCC2)cc1 (configuration not stated)	LASV entry inh inconclusive (no result: Marburg entry inh)
CC(C)CC1c2[nH]c3ccccc3c2CCN1CCCn1cccn1 (configuration not stated)	Vaccinia mCherry inconclusive, LASV entry inh 11.2µM, Marburg entry inh 4.47µM
C[C@@H](NCCCc1cccc(C(F)(F)F)c1)c1cccc2ccccc12	VACV Venus inh inconclusive (no result: LASV entry inh, Marburg entry inh, Sm TGR inh, FMDV inh)
CCc1ccccc1NC(=O)C(=O)c1cc(C)n(-c2ccccc2F)c1C	LASV entry inh inconclusive
Cc1cc(C)c(S(=O)(=O)NCC(c2ccco2)N2CCN(c3ccccc3)CC2)c(C)c1 (configuration not stated)	none (no result: Marburg entry inh)
CNC(=O)Cn1c(=O)c2cccn2c2ccc(F)cc21	none (no result: Marburg entry inh)
CNC[C@H](Cc1ccccc1)NC[C@@H](Cc1cccc2ccccc12)NCCc1ccc(C)cc1	Vaccinia mCherry inconclusive, VACV Venus inh 14µM (no result: LASV entry inh, Marburg entry inh)
COc1ccc(NC(=O)/C=C\C(=O)N(c2ccc(C(C)C)cc2)C(C(=O)NCc2ccco2)c2ccc(F)cc2)cc1 (configuration not stated)	Vaccinia mCherry inconclusive, LASV entry inh inconclusive, VACV Venus inh inconclusive (no result: Marburg entry inh)
COc1cc(C=CC(=O)c2ccccc2)cc(OC)c1OC	FMDV inh 16µM (no result: LASV entry inh, Marburg entry inh, Sm TGR inh)
Cc1[nH]nc2c1C(c1cn[nH]c1-c1ccc(F)cc1)C(C#N)=C(N)O2 (configuration not stated)	FMDV inh 22.4µM, VACV Venus inh inconclusive (no result: Vaccinia mCherry)
COc1ccc(C(=O)c2cc([N+](=O)[O-])ccc2N2CCN(C)CC2)cc1	Vaccinia mCherry inconclusive, Marburg entry inh 7.1µM
Cc1nc2ccc(NC(=O)c3cccc(S(=O)(=O)N(C)c4ccccc4)c3)cc2s1	Vaccinia mCherry inconclusive, LASV entry inh inconclusive, Marburg entry inh 17.8µM, FMDV inh 25.1µM, VACV Venus inh inconclusive
Cc1ccc(NC(=O)COc2cccnc2[N+](=O)[O-])cc1S(=O)(=O)N1CCCCC1	LASV entry inh inconclusive, Marburg entry inh inconclusive, FMDV inh 40µM
Cc1ccc(Nc2nc(N)nc(CN3CCN(C(=O)c4ccco4)CC3)n2)cc1Cl	Marburg entry inh inconclusive, Sm TGR inh 40µM (no result: Vaccinia mCherry, VACV Venus inh)
COc1ccc(OC)c(-c2c3cc(O)c(=O)cc-3oc3cc(O)c(O)cc23)c1	LASV entry inh inconclusive, Marburg entry inh 21µM, Sm TGR inh inconclusive
CCC(C)n1c(=O)c(C(=O)Nc2ccccc2S(N)(=O)=O)c(O)c2ccccc21 (configuration not stated)	Vaccinia mCherry 13µM, LASV entry inh inconclusive, Marburg entry inh inconclusive, VACV Venus inh inconclusive
CCOC(=O)c1c(C)oc2nc(C)nc(N3CCN(c4cccc(C)c4C)CC3)c12	LASV entry inh inconclusive (no result: Marburg entry inh)
CCOC(=O)c1sc(NC(=O)c2ccncc2)c(C#N)c1C	Marburg entry inh inconclusive, FMDV inh inconclusive
CC(=O)Nc1ccc(S(=O)(=O)Oc2cccc(N3C(=O)C4CCCCC4C3=O)c2)cc1 (configuration not stated)	Marburg entry inh inconclusive, FMDV inh 18µM (no result: Vaccinia mCherry, VACV Venus inh)
CC(=O)c1ccc(OC(=O)Cc2cccc3ccccc23)cc1	none (no result: Vaccinia mCherry, LASV entry inh, Marburg entry inh, VACV Venus inh)
Cn1c(-c2cc(Cl)ccc2O)nc2c1c(=O)[nH]c(=O)n2Cc1ccccc1	LASV entry inh inconclusive, Marburg entry inh 2µM, FMDV inh inconclusive
CN(C)C1(CNC(=O)c2ccc(NS(=O)(=O)c3ccc(Cl)c(Cl)c3)cc2)CCCCC1	none (no result: Vaccinia mCherry, LASV entry inh, Marburg entry inh, VACV Venus inh)
O=C(OCC1OC(OC(=O)c2cc(O)c(O)c(OC(=O)c3cc(O)c(O)c(O)c3)c2)[C@@H](OC(=O)c2cc(O)c(O)c(OC(=O)c3cc(O)c(O)c(O)c3)c2)C(OC(=O)c2cc(O)c(O)c(OC(=O)c3cc(O)c(O)c(O)c3)c2)C1OC(=O)c1cc(O)c(O)c(OC(=O)c2cc(O)c(O)c(O)c2)c1)c1cc(O)c(O)c(OC(=O)c2cc(O)c(O)c(O)c2)c1 (some centres not stated)	LASV entry inh 11µM, Marburg entry inh 0.35µM (no result: Vaccinia mCherry, Sm TGR inh, FMDV inh, VACV Venus inh)
O=C(Nc1ccncc1)c1cc(C2CCCCN2C(=O)CCCc2ccccc2)on1 (configuration not stated)	FMDV inh inconclusive (no result: LASV entry inh, Marburg entry inh, Sm TGR inh)
Cc1[nH]n(-c2ccccc2)c(=O)c1C(C[N+](=O)[O-])c1ccc(Br)cc1 (configuration not stated)	LASV entry inh inconclusive, Sm TGR inh inconclusive, FMDV inh inconclusive (no result: Vaccinia mCherry)
COc1ccc(NC(=O)CCCc2nnc3n(C(C)C)c(=O)c4sccc4n23)cc1Cl	none (no result: Marburg entry inh)
COCCCNC(=O)c1sc2nc3n(c(=O)c2c1C)CCC3	Sm TGR inh 11.2µM (no result: Marburg entry inh)
CCN(Cc1ccncc1)Cc1ccc2c(c1)CN(C(=O)c1ccc(C#CC(C)(C)O)o1)CCO2	none (no result: LASV entry inh, Marburg entry inh, Sm TGR inh)
